Reference: PubChem BioAssay AID1159580 (chemical genetic matrix, 2015)
The whole screen tested about 5,500 compounds, of which about 2,000 (36%) were called active. Inconclusive results (about 18%) are left out. No stated cut-off is given here; in the data, active means normalized growth mostly below about 0.91 (no sharp cut-off); inconclusive means no clear call, values can overlap the other calls; inactive means mostly above about 0.92. This is one part of the list.

Test: chemical genetic growth profiling, strain panel (AID 1159580);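 further: tested at 20 µM; growth read once vehicle control cultures reached saturation at 30 °C; 1 = growth at the plate median or of vehicle wells; lower values mean less growth of the strain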
Details: growth OD

Measured: normalized growth

COc1ccc(-c2oc3cc(O[C@H]4O[C@H](CO)[C@@H](O)[C@H](O)[C@H]4O)c(OC)c(O)c3c(=O)c2OC)cc1O
inactive: S. cerevisiae deletion strains, locus YAL013W, strain DEP1, hits give low values 1.02 | S. cerevisiae deletion strains, locus YAL021C, strain ccr4, hits give low values 1.01 | S. cerevisiae deletion strains, locus YAL026C, strain drs2, hits give low values 0.996 | S. cerevisiae deletion strains, locus YAL030W, strain snc1, hits give low values 1 | S. cerevisiae deletion strains, locus YBL061C, strain skt5, hits give low values 0.996 | S. cerevisiae deletion strains, locus YBR009C, strain hhf1, hits give low values 0.997 | S. cerevisiae deletion strains, locus YBR021W, strain FUR4, hits give low values 1 | S. cerevisiae deletion strains, locus YBR023C, strain chs3, hits give low values 0.992 | S. cerevisiae deletion strains, locus YBR171W, strain sec66, hits give low values 0.99 | S. cerevisiae deletion strains, locus YBR229C, strain ROT2, hits give low values 1 | S. cerevisiae deletion strains, locus YBR231C, strain swc5, hits give low values 0.99 | S. cerevisiae deletion strains, locus YBR279W, strain paf1, hits give low values 1 | S. cerevisiae deletion strains, locus YCL011C, strain gbp2, hits give low values 1 | S. cerevisiae deletion strains, locus YCL016C, strain dcc1, hits give low values 1 | S. cerevisiae deletion strains, locus YCL029C, strain bik1, hits give low values 0.969 | S. cerevisiae deletion strains, locus YCL061C, strain MRC1, hits give low values 0.998 | S. cerevisiae deletion strains, locus YCL069W, strain vba3, hits give low values 0.999 | S. cerevisiae deletion strains, locus YCR088W, strain abp1, hits give low values 0.996 | S. cerevisiae deletion strains, locus YDL005C, strain med2, hits give low values 1.01 | S. cerevisiae deletion strains, locus YDL035C, strain GPR1, hits give low values 0.991 | S. cerevisiae deletion strains, locus YDL040C, strain nat1, hits give low values 0.994 | S. cerevisiae deletion strains, locus YDL074C, strain BRE1, hits give low values 0.925 | S. cerevisiae deletion strains, locus YDL101C, strain DUN1, hits give low values 0.997 | S. cerevisiae deletion strains, locus YDL134C, strain PPH21, hits give low values 0.982 | S. cerevisiae deletion strains, locus YDL185W, strain tfp1, hits give low values 0.984 | S. cerevisiae deletion strains, locus YDL192W, strain arf1, hits give low values 0.961 | S. cerevisiae deletion strains, locus YDR001C, strain nth1, hits give low values 1 | S. cerevisiae deletion strains, locus YDR069C, strain doa4, hits give low values 1 | S. cerevisiae deletion strains, locus YDR101C, strain arx1, hits give low values 0.97 | S. cerevisiae deletion strains, locus YDR137W, strain rgp1, hits give low values 0.905 | S. cerevisiae deletion strains, locus YDR159W, strain sac3, hits give low values 1 | S. cerevisiae deletion strains, locus YDR162C, strain NBP2, hits give low values 0.983 | S. cerevisiae deletion strains, locus YDR195W, strain ref2 1.01 | S. cerevisiae deletion strains, locus YDR297W, strain sur2, hits give low values 0.989 | S. cerevisiae deletion strains, locus YDR318W, strain mcm21, hits give low values 0.962 | S. cerevisiae deletion strains, locus YDR334W, strain swr1, hits give low values 0.996 | S. cerevisiae deletion strains, locus YDR335W, strain msn5, hits give low values 1 | S. cerevisiae deletion strains, locus YDR388W, hits give low values 0.971 | S. cerevisiae deletion strains, locus YDR392W, strain spt3, hits give low values 0.897 | S. cerevisiae deletion strains, locus YDR502C, strain sam2, hits give low values 0.956 | S. cerevisiae deletion strains, locus YEL003W, strain gim4, hits give low values 0.996 | S. cerevisiae deletion strains, locus YEL037C, strain rad23, hits give low values 0.994 | S. cerevisiae deletion strains, locus YEL061C, strain CIN8 (second series), hits give low values 1 | S. cerevisiae deletion strains, locus YEL061C, strain CIN8, hits give low values 0.981 | S. cerevisiae deletion strains, locus YER015W, strain faa2, hits give low values 1.01 | S. cerevisiae deletion strains, locus YER016W, strain bim1, hits give low values 0.997 | S. cerevisiae deletion strains, locus YER110C, hits give low values 0.964 | S. cerevisiae deletion strains, locus YER111C, strain swi4, hits give low values 1 | S. cerevisiae deletion strains, locus YER155C, strain BEM2 (second series), hits give low values 0.998 | S. cerevisiae deletion strains, locus YER155C, strain BEM2, hits give low values 1.01 | S. cerevisiae deletion strains, locus YER167W, strain BCK2, hits give low values 0.999 | S. cerevisiae deletion strains, locus YFR010W, strain ubp6, hits give low values 1 | S. cerevisiae deletion strains, locus YGL078C, strain dbp3, hits give low values 0.975 | S. cerevisiae deletion strains, locus YGL086W, strain mad1, hits give low values 0.97 | S. cerevisiae deletion strains, locus YGL167C, strain pmr1, hits give low values 0.994 | S. cerevisiae deletion strains, locus YGL173C, strain kem1, hits give low values 0.989 | S. cerevisiae deletion strains, locus YGL227W, strain vid30, hits give low values 0.996 | S. cerevisiae deletion strains, locus YGL240W, strain doc1, hits give low values 1.01 | S. cerevisiae deletion strains, locus YGL248W, strain PDE1, hits give low values 0.984 | S. cerevisiae deletion strains, locus YGL253W, strain hxk2, hits give low values 1 | S. cerevisiae deletion strains, locus YGR078C, strain PAC10, hits give low values 0.959 | S. cerevisiae deletion strains, locus YGR135W, strain pre9, hits give low values 0.949 | S. cerevisiae deletion strains, locus YGR229C, strain SMI1, hits give low values 0.956 | S. cerevisiae deletion strains, locus YGR252W, strain gcn5, hits give low values 0.891 | S. cerevisiae deletion strains, locus YHR013C, strain ard1, hits give low values 1.01 | S. cerevisiae deletion strains, locus YHR027C, strain rpn1, hits give low values 1.01 | S. cerevisiae deletion strains, locus YHR030C, strain SLT2, hits give low values 1 | S. cerevisiae deletion strains, locus YHR079C, strain IRE1 (second series), hits give low values 0.99 | S. cerevisiae deletion strains, locus YHR094C, strain hxt1, hits give low values 0.981 | S. cerevisiae deletion strains, locus YHR129C, strain ARP1, hits give low values 0.969 | S. cerevisiae deletion strains, locus YHR142W, strain chs7, hits give low values 0.985 | S. cerevisiae deletion strains, locus YHR200W, strain rpn10, hits give low values 0.953 | S. cerevisiae deletion strains, locus YIL066C, strain RNR3, hits give low values 0.98 | S. cerevisiae deletion strains, locus YIL073C, strain SPO22, hits give low values 0.971 | S. cerevisiae deletion strains, locus YIL125W, strain kgd1, hits give low values 0.981 | S. cerevisiae deletion strains, locus YIR030C, strain dcg1, hits give low values 0.982 | S. cerevisiae deletion strains, locus YJL092W, strain hpr5, hits give low values 1 | S. cerevisiae deletion strains, locus YJL095W, strain BCK1 (second series), hits give low values 0.992 | S. cerevisiae deletion strains, locus YJL095W, strain BCK1, hits give low values 0.916 | S. cerevisiae deletion strains, locus YJL115W, strain asf1, hits give low values 1 | S. cerevisiae deletion strains, locus YJL129C, strain trk1, hits give low values 0.935 | S. cerevisiae deletion strains, locus YJL134W, strain LCB3, hits give low values 0.995 | S. cerevisiae deletion strains, locus YJL154C, strain vps35, hits give low values 1.01 | S. cerevisiae deletion strains, locus YJL164C, strain tpk1, hits give low values 0.992 | S. cerevisiae deletion strains, locus YJL166W, strain qcr8, hits give low values 1 | S. cerevisiae deletion strains, locus YJL168C, strain set2, hits give low values 0.977 | S. cerevisiae deletion strains, locus YJL187C, strain SWE1 (second series), hits give low values 0.965 | S. cerevisiae deletion strains, locus YJL187C, strain SWE1, hits give low values 1.01 | S. cerevisiae deletion strains, locus YJR043C, strain POL32, hits give low values 0.982 | S. cerevisiae deletion strains, locus YKL009W, strain mrt4, hits give low values 0.965 | S. cerevisiae deletion strains, locus YKL068W, hits give low values 0.99 | S. cerevisiae deletion strains, locus YKL085W, strain MDH1 (second series), hits give low values 0.994 | S. cerevisiae deletion strains, locus YKL085W, strain MDH1, hits give low values 0.994 | S. cerevisiae deletion strains, locus YKL160W, strain elf1, hits give low values 0.992 | S. cerevisiae deletion strains, locus YKR001C, strain vps1, hits give low values 1 | S. cerevisiae deletion strains, locus YKR026C, strain gcn3, hits give low values 0.995 | S. cerevisiae deletion strains, locus YKR091W, strain srl3, hits give low values 1 | S. cerevisiae deletion strains, locus YLL001W, strain dnm1, hits give low values 0.994 | S. cerevisiae deletion strains, locus YLL026W, hits give low values 0.995 | S. cerevisiae deletion strains, locus YLL041C, strain sdh2, hits give low values 1 | S. cerevisiae deletion strains, locus YLR027C, strain aat2, hits give low values 1.01 | S. cerevisiae deletion strains, locus YLR039C, strain RIC1, hits give low values 0.989 | S. cerevisiae deletion strains, locus YLR058C, strain SHM2, hits give low values 0.989 | S. cerevisiae deletion strains, locus YLR102C, strain apc9, hits give low values 0.968 | S. cerevisiae deletion strains, locus YLR221C, strain rsa3, hits give low values 0.997 | S. cerevisiae deletion strains, locus YLR258W, strain gsy2, hits give low values 1 | S. cerevisiae deletion strains, locus YLR262C, strain YPT6 (second series), hits give low values 0.951 | S. cerevisiae deletion strains, locus YLR262C, strain YPT6, hits give low values 0.979 | S. cerevisiae deletion strains, locus YLR268W, strain sec22, hits give low values 0.955 | S. cerevisiae deletion strains, locus YLR320W, strain mms22, hits give low values 0.993 | S. cerevisiae deletion strains, locus YLR330W, strain CHS5, hits give low values 1.01 | S. cerevisiae deletion strains, locus YLR342W, strain FKS1 (second series), hits give low values 0.983 | S. cerevisiae deletion strains, locus YLR342W, strain FKS1, hits give low values 0.995 | S. cerevisiae deletion strains, locus YLR357W, strain rsc2, hits give low values 0.985 | S. cerevisiae deletion strains, locus YLR370C, strain arc18, hits give low values 0.989 | S. cerevisiae deletion strains, locus YLR371W, strain rom2, hits give low values 0.979 | S. cerevisiae deletion strains, locus YLR384C, strain iki3, hits give low values 1.01 | S. cerevisiae deletion strains, locus YLR418C, strain cdc73, hits give low values 0.877 | S. cerevisiae deletion strains, locus YML016C, strain PPZ1, hits give low values 0.994 | S. cerevisiae deletion strains, locus YML032C, strain rad52, hits give low values 0.969 | S. cerevisiae deletion strains, locus YML120C, strain ndi1, hits give low values 0.998 | S. cerevisiae deletion strains, locus YML124C, strain tub3, hits give low values 0.981 | S. cerevisiae deletion strains, locus YMR058W, strain fet3, hits give low values 0.998 | S. cerevisiae deletion strains, locus YMR078C, strain ctf18, hits give low values 0.976 | S. cerevisiae deletion strains, locus YMR125W, strain sto1, hits give low values 0.995 | S. cerevisiae deletion strains, locus YMR129W, hits give low values 0.998 | S. cerevisiae deletion strains, locus YMR205C, strain PFK2, hits give low values 0.981 | S. cerevisiae deletion strains, locus YMR223W, strain ubp8, hits give low values 0.977 | S. cerevisiae deletion strains, locus YMR231W, strain pep5, hits give low values 0.995 | S. cerevisiae deletion strains, locus YMR307W, strain GAS1, hits give low values 0.92 | S. cerevisiae deletion strains, locus YNL067W, strain RPL9B, hits give low values 0.98 | S. cerevisiae deletion strains, locus YNL071W, strain lat1, hits give low values 1.01 | S. cerevisiae deletion strains, locus YNL209W, strain ssb2, hits give low values 0.998 | S. cerevisiae deletion strains, locus YNL233W, strain BNI4, hits give low values 0.977 | S. cerevisiae deletion strains, locus YNL248C, strain rpa49, hits give low values 1 | S. cerevisiae deletion strains, locus YNL250W, strain rad50, hits give low values 0.974 | S. cerevisiae deletion strains, locus YNL271C, strain bni1, hits give low values 0.978 | S. cerevisiae deletion strains, locus YNL298W, strain CLA4, hits give low values 0.963 | S. cerevisiae deletion strains, locus YNL307C, strain MCK1, hits give low values 0.928 | S. cerevisiae deletion strains, locus YNL322C, strain KRE1 (second series), hits give low values 0.999 | S. cerevisiae deletion strains, locus YNL322C, strain KRE1, hits give low values 0.985 | S. cerevisiae deletion strains, locus YNR049C, strain mso1, hits give low values 1 | S. cerevisiae deletion strains, locus YNR052C, strain pop2, hits give low values 0.948 | S. cerevisiae deletion strains, locus YOL012C, strain htz1 0.832 | S. cerevisiae deletion strains, locus YOL147C, strain pex11, hits give low values 0.962 | S. cerevisiae deletion strains, locus YOR001W, strain rrp6, hits give low values 1.02 | S. cerevisiae deletion strains, locus YOR061W, strain CKA2, hits give low values 0.993 | S. cerevisiae deletion strains, locus YOR069W, strain VPS5, hits give low values 0.997 | S. cerevisiae deletion strains, locus YOR070C, strain gyp1, hits give low values 1.02 | S. cerevisiae deletion strains, locus YOR080W, strain dia2, hits give low values 0.999 | S. cerevisiae deletion strains, locus YOR083W, strain WHI5, hits give low values 1 | S. cerevisiae deletion strains, locus YOR106W, strain vam3, hits give low values 1 | S. cerevisiae deletion strains, locus YOR136W, strain idh2, hits give low values 0.986 | S. cerevisiae deletion strains, locus YOR144C, strain elg1, hits give low values 0.968 | S. cerevisiae deletion strains, locus YOR184W, strain ser1, hits give low values 0.944 | S. cerevisiae deletion strains, locus YOR265W, strain rbl2, hits give low values 0.993 | S. cerevisiae deletion strains, locus YOR270C, strain vph1, hits give low values 0.987 | S. cerevisiae deletion strains, locus YOR290C, strain snf2, hits give low values 0.984 | S. cerevisiae deletion strains, locus YOR316C, strain cot1, hits give low values 0.974 | S. cerevisiae deletion strains, locus YPL051W, strain arl3, hits give low values 0.998 | S. cerevisiae deletion strains, locus YPL078C, strain atp4, hits give low values 1.01 | S. cerevisiae deletion strains, locus YPL106C, strain sse1, hits give low values 0.995 | S. cerevisiae deletion strains, locus YPL240C, strain hsp82, hits give low values 1 | S. cerevisiae deletion strains, locus YPR119W, strain clb2, hits give low values 0.978 | S. cerevisiae deletion strains, locus YPR141C, strain kar3, hits give low values 0.977 | S. cerevisiae deletion strains, locus YPR163C, strain tif3, hits give low values 0.933 | S. cerevisiae deletion strains, locus YPR167C, strain met16, hits give low values 0.978 | S. cerevisiae deletion strains, strain wtn01, hits give low values 0.971 | S. cerevisiae strains, strain wild type, hits give low values 0.993
